# Experimental data reported in PubChem BioAssay (NCATS).
# Records with an inconclusive call do not appear. Active and inactive are the calls of the source. Calls follow the shape of the dose curve; as a rule, active = well fitted curve in the direction sought with a large enough effect in the main read-out, with a control signal flat (not every such curve was filed as active); inconclusive = small, poorly fitted or top-dose-only effect, or effect the other way, or a change in a side signal; inactive = no such curve, though single readings can be large or run the other way.
# Assay: qHTS Validation Assay to Find Inhibitors of Chronic Active B-Cell Receptor Signaling (AID 485345)
# Conditions: ABC-DLBCL cells, chronic BCR signaling reporter, CBG luciferase; series mostly up to 46.1 µM
# Text: NIH Molecular Libraries Probe Production Network [MLPCN]
# NIH Chemical Genomics Center [NCGC]
# PI Name: Dr. R. Eric Davis
# Diffuse large B-cell lymphoma (DLBCL) is the most common category of non-Hodgkin lymphoma, with ~20,000 new cases per year in the United States. DLBCL should be regarded as a collection of different neoplasms. Microarray gene expression analysis has defined two principal types of DLBCL, named for their similarity to normal B cell stages or activation states: a germinal center B-cell (GCB) type, and an activated B-cell (ABC) type. In ABC-DLBCL, a constitutive high-level activity of the NF-kappaB family of transcription factors has been observed (1) and NF-kappaB target genes are more highly expressed in ABC primary tumors than in GCB tumors. Functional studies have shown a constitutive high-level activity of the IkappaB (inhibitor of kappa-B) kinase (IKK) complex. […] Further analysis of DLBCL primary tumors for NF-kappaB target gene expression imply that although CARD11 is required for constitutive IKK activity in all ABC-DLBCL lines, mutations in CARD11 may be the root cause of IKK activation only in lines or tumors with such mutations. In other words, CARD11 mutations may explain NF-kappaB activation in only 10% of ABC-DLBCL cases. […] This process has been termed 'chronic active BCR signaling' (CABS).
# The goal of this screen is to find small-molecule inhibitors of the CABS pathway found in ABC-DLBCL lines using a cell-based assay that measures IkappaBalpa stability, which has already been extensively validated in the OCI-Ly3 line (PubChem AID:445; REF: 4).
# A cell-sensor assay for I-kappa-B-alpha stabilization has been developed. The assay uses green (CBG68) and red (CBR) emitting beetle luciferases [Chroma-GloTM developed by Promega Corp.] where the green luciferase is fused to IkappaBalpha and the red luciferase is present in its native state. Both luciferase genes are stably present in the TMD8 human ABC DLBCL cell line, but their expression is under the control of tetracycline-inducible promoters. Following the addition of doxycycline to induce expression of the luciferases, the green luminescence in control cultures rises only slowly because the CBG fusion partner IkappaBalpha is targeted by IKK activity for rapid degradation. In contrast, green luminescence rises rapidly in the presence of proteasome inhibitors or IKK inhibitors. The rise in red luminescence of CBR is not affected by proteasome or IKK inhibitors, and serves as normalization for cell number and nonspecific effects. Compounds were screened as a concentration-titration series that ranged from 46 uM to 3 nM.
# NCGC Assay Protocol Summary:
# Cells were seeded in 1536-well plates at 5000 cells/4uL in IMDM medium containing 0.5% FBS, w/o phenol red, 1% penicillin/streptomycin. Then, 23 nL of compounds or DMSO were delivered to each well using a pin tool. One uL 20ng/ml doxycycline was then dispensed into white solid 1536-well plates and the plates were incubated at 37C/5% C02 in a cell incubator for 4 hrs. Then 4 uL luminescent substrate mix (in-house prepared: 150 mM Tris-Cl, pH 7.6, 3 mM MgCl2, 1% Triton X-100, 5 mM DTT, 0.2 mM CoA, 0.15 mM ATP, 5 mM D-luciferin, final concentrations) was added to each well. The plate was incubated at r.t. for 10-15 min. The plates were measured on a ViewLux plate reader for green luminescence (540/20 nm filter) and red luminescence (618/8 nm filter). The green and red luminescent signals were corrected for red and green luminescence filter overlap using previously determined filter calibration constants (determined using the procedure outlined in the Promega Technical Manual; REF 4). The %Activity was determined from the ratio of corrected green/red luminescent values. MG132 were used as control. Green luminescent and ratio %Activity was determined by normalizing to the difference in signal between basal cells (0% Activity) and cells incubated with 10 uM of the proteasome inhibitor MG-132 (100% Activity). […]
row,Structure (SMILES),outcome
1,CC1=C(CC(=O)O)c2cc(F)ccc2/C1=C\c1ccc(S(C)(=O)=O)cc1,inactive
2,C=Cc1c(C)c2cc3[nH]c(cc4nc(cc5nc(cc1[nH]2)C(C)=C5CCC(=O)O)C(CCC(=O)O)=C4C)c(C)c3C=C,inactive
3,C[C@](N)(Cc1ccc(O)cc1)C(=O)O,inactive
4,NC(=O)c1ncn([C@@H]2O[C@H](CO)[C@@H](O)[C@H]2O)n1,inactive
5,CC1=C(CC(=O)O)c2cc(F)ccc2/C1=C\c1ccc(S(C)=O)cc1 (stereo unspecified),inactive
6,CNCCCC1c2ccccc2C=Cc2ccccc21,inactive
7,CC(CN1c2ccccc2Sc2ccccc21)N(C)C (stereo unspecified),inactive
8,CCN(CC)C(C)CN1c2ccccc2Sc2ccccc21 (stereo unspecified),inactive
9,NC1CCN(c2cccc(Cl)n2)CC1,inactive
10,CCN(CC)CCOC(=O)C1(C2CCCCC2)CCCCC1,inactive
11,CC(C)C(=O)c1c(C(C)C)nn2ccccc12,inactive
12,COc1ccc(Cl)cc1C(=O)NCCc1ccc(S(=O)(=O)NC(=O)NC2CCCCC2)cc1,inactive
13,CN(C)CCCN1c2ccccc2CCc2ccccc21,inactive
14,CC(C)(C)c1onc(OCP(=O)(O)O)c1CC(N)C(=O)O (stereo unspecified),inactive
15,OCc1cc(C(O)CNCCCCCCOCCCCc2ccccc2)ccc1O (stereo unspecified),inactive
16,Cc1cc(N)c2ccccc2[n+]1CCCCCCCCCC[n+]1c(C)cc(N)c2ccccc21,inactive

row,Structure (SMILES),outcome
1,CN(C)CCOC(C)(c1ccccc1)c1ccccn1 (stereo unspecified),inactive
2,O=C1N=C(O)CN1/N=C/c1ccc(-c2ccc([N+](=O)[O-])cc2)o1,inactive
3,CC(C)NC[C@H](O)c1ccc(O)c(O)c1,inactive
4,NC(N)=NCCC[C@H](N)C(=O)O,inactive
5,C#CCN(C)Cc1ccccc1,inactive
6,N=c1c[n+](N2CCOCC2)[n-]o1,inactive
7,CC(C)(C)[C@]1(O)CCN2C[C@H]3c4ccccc4CCc4cccc(c43)[C@@H]2C1,inactive
8,CN(C)CC[C@@H](c1ccc(Cl)cc1)c1ccccn1,inactive
9,CC(=O)OCC(=O)[C@@]1(O)CC[C@H]2[C@@H]3CCC4=CC(=O)CC[C@]4(C)[C@H]3C(=O)C[C@@]21C,inactive
10,Nc1cc(=O)[nH]c(N)n1,inactive
11,CC(C)(C(=O)O)c1ccc(C(O)CCCN2CCC(C(O)(c3ccccc3)c3ccccc3)CC2)cc1 (stereo unspecified),inactive
12,CCN(CC)CCNC(=O)c1cc(Cl)c(N)cc1OC,inactive
13,CC(CN(C)C)CN1c2ccccc2CCc2ccccc21 (stereo unspecified),inactive
14,CCCCCCCCCCCCCCCC(=O)NCCO,inactive
15,CNC(=O)Oc1ccc2c(c1)[C@]1(C)CCN(C)[C@@H]1N2C,inactive
